This note sets out measurements from PubChem BioAssay (NCI).

This is part of a sample that, as a whole, favours compounds with a hit. Of some 83,000 tested, about 20% had one in any assay.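 Testing used 96-well plates and a 48-hour single-concentration exposure. Example: -40 means 40% of the starting cells died.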 A number with no mark means an inactive call. The source made the active and inactive calls. How the source made its calls: active means growth percent below 10; inactive means the rest.

For the first assay, the system named is MOLT-4 leukemia. Briefly: NCI-60 one-dose screen, 48 h (100 = growth as untreated, 0 = no growth, -100 = all killed). The settings on record: 10 µM.
Take `COc1ccc(-c2nc3sccn3c2-c2nc3c([nH]2)C(=O)c2ccccc2C3=O)cc1`: the growth was 76%. Same read-out and setting: the figure for `N=C1c2nc3n(c2C(=O)c2nc4n(c21)CCCC4)CCCC3` is 85.4%. Still for that read-out and setting: the figure for `COc1ccc(-c2nc3ccccn3c2-c2nnc(-c3cc(OC)c(OC)c(OC)c3)o2)cc1` is 92.1%; for `CCN(CC)CCOc1nc2ccc(OC)cc2c2c1-c1ccc(OC)cc1C2=O` it is 3.68% (active); for `CCCCCCCCN(CCCCCCCC)CCCCCCCCCN1CCCc2cc(OC)ccc21` it is 85.8%. The same measure, in the same setting: the result for `COc1ccc2c(c1)C(=O)c1c-2c(OCCN(C)C)nc2cc(OC)c(OC)cc12` reads 11.6%; that for `COc1ccc(/C(=C2\O[C@@H]([C@H]3COC(C)(C)O3)[C@H]3OC(C)(C)O[C@@H]23)c2cc(OC)c(OC)c(OC)c2)cc1O`, 59.9%. With `Nc1ccn(C2CC(O)C(CO)O2)c(=O)n1` (stereo unspecified), the growth was 104%. `CC(C)=CCc1ccc(O)c(=O)cc1C(C)C`: the growth is 8.5% (active).

The next assay has as its system SR leukemia. The assay is described as above. As to conditions: 10 µM.
Turning to `C=C(C(=O)c1ccccc1)C(NC(C)(C)C)c1ccccc1` (stereo unspecified), the growth was -17.7% (active). Still for that read-out and setting: the result for `N=c1c2c(-c3ccccc3)c(-c3ccccc3)n(Cc3ccccc3)c2ncn1CCCO` reads -33.5% (active). The same measure, in the same setting: the figure for `O=C(Nc1nc2ccc(F)cc2s1)c1cc(-c2ccc(F)cc2)n2nc(-c3ccccc3)cc2n1` is 35%; for `CCN1CCC2(CC1)OC(c1ccccc1)C(c1ccccc1)O2` (stereo unspecified) it is 96.9%; for `O=C(O)c1ccc(Cl)cc1Nc1ccc(F)cc1` it is 57.2%. For `CCCCCC(=O)c1ccc(OCCCN2CCN(C(=O)OCC)CC2)cc1`, the growth was 84.4%.

With `COc1ccc(-c2nnc(-c3c(-c4ccccc4)nc4ncccn34)o2)cc1OC`, the growth is 81.1%. Same read-out and setting: the figure for `COc1ccc2nc3cc(Cl)ccc3c(NCCNCC(C)O)c2c1` (stereo unspecified) is 2.01% (active); for `CC(C)(C)NC/C(=C\c1ccccc1)C(=O)c1ccccc1` it is -1.67% (active).

For `COc1ccc(-c2ccc3cc(C(=O)Nc4ccc(O)c(C(=O)/C=C/c5cc(OC)c(OC)c(OC)c5)c4)ccc3c2)cc1`, the growth was 60.3%. As for `CCCCN(CCCC)c1cc(C(=O)CCCCCN)c2ccccc2n1`, the growth was -69.3% (active). Still for that read-out and setting: the result for `COc1ccc(NC(=O)Cc2nc3nc4sc(C)c(C)c4c(=O)n3[nH]2)cc1` reads 99.1%; that for `COc1cc(-c2nc(-c3nnc(-c4ccc(F)c(Cl)c4)o3)c3ccccn23)cc(OC)c1OC`, 42.4%; that for `NC(=O)SCC(=O)Nc1ccc(S(N)(=O)=O)cc1`, 110%.

Turning to `Nc1nccc(Nc2ccccc2)n1`, the growth is 102%.

As to `Oc1[nH]c2cc(Cl)ccc2c1/C=c1/ccc2c(c1)N=C(c1cc(F)cc(F)c1)N=2`, the growth is 11.4%.

Turning to `COc1ccc2c(c1)sc1nc(-c3ccccc3)c(-c3ccsc3)n12`, the growth was 6.49% (active). Consider `CSc1cc(SC)ncn1`, for which the growth is 98.2%. The same measure, in the same setting: the figure for `COc1ccc2c(c1)sc1nc(-c3ccccc3)c(-c3ccc(O)c(OC)c3)n12` is 17.2%; for `CCCCCCCCCCCCCC[n+]1ccc(C(N)=O)cc1` it is -15.8% (active); for `CN1c2ccccc2[C@]2(Cc3ccccc3)Cc3ccccc3N[C@H]12` it is 91.2%. Same read-out and setting: the figure for `CCN(CC)CCSCCCNc1c2ccc(Cl)cc2nc2ccc(OC)cc12` is -19.8% (active); for `CC(=O)c1cc(Br)ccc1O` it is 102%; for `COc1ccc(-c2nc3sccn3c2-c2nc3c([nH]2)C(=O)c2ccccc2C3=O)cc1` it is 76.6%. The same measure, in the same setting: the result for `N=C1c2nc3n(c2C(=O)c2nc4n(c21)CCCC4)CCCC3` reads 69.5%; that for `COc1ccc(-c2nc3ccccn3c2-c2nnc(-c3cc(OC)c(OC)c(OC)c3)o2)cc1`, 37.7%; that for `CCN(CC)CCOc1nc2ccc(OC)cc2c2c1-c1ccc(OC)cc1C2=O`, -14.8% (active). `CCCCCCCCN(CCCCCCCC)CCCCCCCCCN1CCCc2cc(OC)ccc21`: the growth is 77.5%. `COc1ccc2c(c1)C(=O)c1c-2c(OCCN(C)C)nc2cc(OC)c(OC)cc12`: the growth is 1.83% (active). Regarding `COc1ccc(/C(=C2\O[C@@H]([C@H]3COC(C)(C)O3)[C@H]3OC(C)(C)O[C@@H]23)c2cc(OC)c(OC)c(OC)c2)cc1O`, the growth is 25.4%.

With `Nc1ccn(C2CC(O)C(CO)O2)c(=O)n1` (stereo unspecified), the growth was 92.7%. The same measure, in the same setting: the figure for `CC(C)=CCc1ccc(O)c(=O)cc1C(C)C` is 5.25% (active).
